Experiment in all cases: DAPPL (digital affinity profiling via proximity ligation, sequencing); 10 mM Tris-HCl pH 7.5, 50 mM NaCl, 1 mM DTT, 4% glycerol, room temperature, 30 min; GST-TFs on glutathione beads, 16-mer random dsDNA library, 0.1% formaldehyde crosslink after washing; high values mean tight binding
One experiment concerns the target T1, FEV (Homo sapiens, UniProt Q99581 1-238).
T1 sequence: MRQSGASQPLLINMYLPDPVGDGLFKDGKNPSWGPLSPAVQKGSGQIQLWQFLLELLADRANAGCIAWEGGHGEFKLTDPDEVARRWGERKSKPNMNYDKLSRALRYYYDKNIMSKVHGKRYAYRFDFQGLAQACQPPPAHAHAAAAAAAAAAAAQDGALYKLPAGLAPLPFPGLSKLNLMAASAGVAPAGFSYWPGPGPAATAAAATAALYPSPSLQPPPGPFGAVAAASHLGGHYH
The conditions noted are these: protein: recombinant; tags: N-terminal GST; dsDNA, one strand shown. The method in brief: (§1)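 A tag-only sample was pooled with DNA-barcoded human transcription factors that had been expressed in yeast as GST fusions and captured on glutathione beads. The pools were incubated for 30 min at room temperature with 200 nmole of a random double-stranded 16-mer DNA library in Tris/NaCl/DTT/glycerol buffer, then washed, crosslinked with 0.1% formaldehyde, proximity-ligated (BsaI/T4 ligase, 1 h, 37 °C), PCR-amplified and sequenced on an Illumina NextSeq500. Binding signal is each hexamer's read frequency for a factor divided by its frequency for the tag-only sample.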

In the next experiment the target is ETV5 (Homo sapiens, UniProt P41161 1-510). As to conditions: protein: recombinant; tags: N-terminal GST; dsDNA, one strand shown. The method in brief:
as §1

Another experiment addresses HSF1 (Homo sapiens, UniProt Q00613 1-529). As to conditions: protein: recombinant; tags: N-terminal GST; chain copies: 3; dsDNA, one strand shown. In short, it runs like this: as §1
In the next experiment the target is T2, SPIC (Homo sapiens, UniProt Q8N5J4 1-248).
T2 sequence: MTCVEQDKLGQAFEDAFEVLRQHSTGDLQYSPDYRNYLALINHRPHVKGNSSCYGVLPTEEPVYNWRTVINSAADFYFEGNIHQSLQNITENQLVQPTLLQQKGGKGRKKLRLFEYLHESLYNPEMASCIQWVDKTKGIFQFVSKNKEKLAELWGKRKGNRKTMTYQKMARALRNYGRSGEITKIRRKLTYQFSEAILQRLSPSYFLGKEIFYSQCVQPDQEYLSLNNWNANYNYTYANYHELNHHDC
The conditions noted are these: protein: recombinant; tags: N-terminal GST; dsDNA, one strand shown. In short, it runs like this: as §1

In the next experiment the target is ELF4 (Homo sapiens, UniProt Q99607 1-663). The conditions noted are these: protein: recombinant; tags: N-terminal GST; dsDNA, one strand shown. In short, it runs like this:
as §1

For another experiment, the target named is T3, ELK4 (Homo sapiens, UniProt P28324-2 1-405).
T3 sequence: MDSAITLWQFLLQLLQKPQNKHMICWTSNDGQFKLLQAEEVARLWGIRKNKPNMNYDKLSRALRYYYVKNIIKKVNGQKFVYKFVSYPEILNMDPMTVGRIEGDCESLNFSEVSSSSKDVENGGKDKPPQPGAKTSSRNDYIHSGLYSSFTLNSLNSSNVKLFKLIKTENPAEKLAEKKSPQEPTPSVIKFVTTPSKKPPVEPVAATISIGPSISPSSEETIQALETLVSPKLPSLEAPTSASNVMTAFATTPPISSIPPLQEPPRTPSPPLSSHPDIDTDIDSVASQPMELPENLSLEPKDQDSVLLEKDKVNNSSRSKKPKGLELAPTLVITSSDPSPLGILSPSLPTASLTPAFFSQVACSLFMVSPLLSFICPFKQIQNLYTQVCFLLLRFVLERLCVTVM
The conditions noted are these: protein: recombinant; tags: N-terminal GST; dsDNA, one strand shown. In short, it runs like this:
as §1

The next experiment addresses T4, ETV2 (Homo sapiens, UniProt O00321 1-342).
T4 sequence: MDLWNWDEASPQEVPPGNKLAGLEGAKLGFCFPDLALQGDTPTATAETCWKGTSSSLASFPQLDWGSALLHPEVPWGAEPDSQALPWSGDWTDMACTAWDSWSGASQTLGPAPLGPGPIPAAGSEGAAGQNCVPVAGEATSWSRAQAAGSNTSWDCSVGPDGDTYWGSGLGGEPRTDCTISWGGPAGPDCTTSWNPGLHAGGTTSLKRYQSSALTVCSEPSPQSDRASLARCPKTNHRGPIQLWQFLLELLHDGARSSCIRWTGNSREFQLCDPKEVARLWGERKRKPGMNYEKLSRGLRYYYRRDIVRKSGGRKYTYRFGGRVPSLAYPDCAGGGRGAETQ
As to conditions: protein: recombinant; tags: N-terminal GST; dsDNA, one strand shown. The method in brief:
as §1

Another experiment addresses T5, ELF3 (Homo sapiens, UniProt P78545 1-371).
T5 sequence: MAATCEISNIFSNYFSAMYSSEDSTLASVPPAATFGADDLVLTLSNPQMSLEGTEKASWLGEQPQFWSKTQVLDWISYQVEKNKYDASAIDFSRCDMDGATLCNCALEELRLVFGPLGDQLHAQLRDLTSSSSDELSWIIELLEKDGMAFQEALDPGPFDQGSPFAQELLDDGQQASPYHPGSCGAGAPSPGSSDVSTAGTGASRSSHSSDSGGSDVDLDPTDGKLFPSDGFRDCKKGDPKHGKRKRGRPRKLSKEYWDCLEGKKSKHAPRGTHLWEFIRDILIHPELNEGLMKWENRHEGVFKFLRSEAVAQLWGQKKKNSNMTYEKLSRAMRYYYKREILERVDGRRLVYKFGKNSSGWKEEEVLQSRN
As to conditions: protein: recombinant; tags: N-terminal GST; dsDNA, one strand shown. The method in brief:
as §1

Another experiment has as its target CRX (Homo sapiens, UniProt O43186 1-299). The conditions noted are these: protein: recombinant; tags: N-terminal GST; dsDNA, one strand shown. In short, it runs like this: as §1
Another experiment concerns the target ETV1 (Homo sapiens, UniProt P50549 1-477). The conditions noted are these: protein: recombinant; tags: N-terminal GST; dsDNA, one strand shown. The method in brief:
as §1

A further experiment addresses T6, ERF (Homo sapiens, UniProt P50548 1-548).
T6 sequence: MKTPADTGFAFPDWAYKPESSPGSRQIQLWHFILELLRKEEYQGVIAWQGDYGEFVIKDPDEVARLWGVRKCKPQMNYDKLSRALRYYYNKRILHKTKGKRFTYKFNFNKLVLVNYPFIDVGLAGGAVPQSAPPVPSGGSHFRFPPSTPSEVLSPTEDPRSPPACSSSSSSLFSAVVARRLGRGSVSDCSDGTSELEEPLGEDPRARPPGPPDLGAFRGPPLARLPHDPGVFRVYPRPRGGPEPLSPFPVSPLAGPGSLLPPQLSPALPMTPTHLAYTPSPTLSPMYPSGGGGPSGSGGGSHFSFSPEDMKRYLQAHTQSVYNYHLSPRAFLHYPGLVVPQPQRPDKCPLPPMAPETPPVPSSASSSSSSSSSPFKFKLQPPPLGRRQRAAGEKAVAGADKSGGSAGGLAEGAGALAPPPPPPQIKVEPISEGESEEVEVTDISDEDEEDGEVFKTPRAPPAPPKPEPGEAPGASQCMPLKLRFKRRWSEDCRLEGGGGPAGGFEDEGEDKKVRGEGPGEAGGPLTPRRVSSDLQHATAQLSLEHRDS
As to conditions: protein: recombinant; tags: N-terminal GST; dsDNA, one strand shown. In short, it runs like this:
as §1

The next experiment has as its target T7, ETV3L (Homo sapiens, UniProt Q6ZN32 1-361).
T7 sequence: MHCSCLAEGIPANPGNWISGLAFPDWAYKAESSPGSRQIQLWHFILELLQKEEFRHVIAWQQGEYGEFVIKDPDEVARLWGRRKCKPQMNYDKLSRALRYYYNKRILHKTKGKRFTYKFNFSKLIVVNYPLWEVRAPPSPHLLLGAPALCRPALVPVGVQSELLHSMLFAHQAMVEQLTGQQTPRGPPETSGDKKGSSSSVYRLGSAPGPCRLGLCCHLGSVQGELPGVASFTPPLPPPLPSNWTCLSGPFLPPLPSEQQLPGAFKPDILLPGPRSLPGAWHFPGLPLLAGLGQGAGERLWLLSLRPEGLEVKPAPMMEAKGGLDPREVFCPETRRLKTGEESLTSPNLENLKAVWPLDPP
As to conditions: protein: recombinant; tags: N-terminal GST; dsDNA, one strand shown. The method in brief: as §1

The target in the next experiment is T8, ETS2 (Homo sapiens, UniProt P15036 1-469).
T8 sequence: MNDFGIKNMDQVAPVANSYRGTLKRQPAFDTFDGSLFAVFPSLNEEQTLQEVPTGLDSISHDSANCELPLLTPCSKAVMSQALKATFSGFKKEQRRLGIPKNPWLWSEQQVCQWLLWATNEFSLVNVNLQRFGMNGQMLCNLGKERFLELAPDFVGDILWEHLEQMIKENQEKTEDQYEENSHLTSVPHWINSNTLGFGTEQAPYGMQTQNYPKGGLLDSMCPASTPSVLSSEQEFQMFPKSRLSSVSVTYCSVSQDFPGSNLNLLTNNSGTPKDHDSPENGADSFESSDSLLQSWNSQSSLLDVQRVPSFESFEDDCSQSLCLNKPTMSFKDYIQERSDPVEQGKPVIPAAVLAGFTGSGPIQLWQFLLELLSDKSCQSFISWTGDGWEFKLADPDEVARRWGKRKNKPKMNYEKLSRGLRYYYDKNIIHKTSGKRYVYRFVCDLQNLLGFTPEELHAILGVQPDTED
As to conditions: protein: recombinant; tags: N-terminal GST; dsDNA, one strand shown. In short, it runs like this: as §1

A further experiment deals with T9, SPDEF (Homo sapiens, UniProt O95238 1-335).
T9 sequence: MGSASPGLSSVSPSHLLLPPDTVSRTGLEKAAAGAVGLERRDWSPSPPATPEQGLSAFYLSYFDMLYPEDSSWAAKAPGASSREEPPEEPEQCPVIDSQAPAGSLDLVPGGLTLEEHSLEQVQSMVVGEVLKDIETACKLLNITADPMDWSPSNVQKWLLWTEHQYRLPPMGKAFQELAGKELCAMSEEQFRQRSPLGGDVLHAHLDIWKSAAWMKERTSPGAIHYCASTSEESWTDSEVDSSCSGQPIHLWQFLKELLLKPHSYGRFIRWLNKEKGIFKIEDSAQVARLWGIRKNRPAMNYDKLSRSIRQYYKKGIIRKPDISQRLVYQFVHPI
As to conditions: protein: recombinant; tags: N-terminal GST; dsDNA, one strand shown. In short, it runs like this:
as §1

A further experiment has as its target T10, ETV7 (Homo sapiens, UniProt Q9Y603 1-341).
T10 sequence: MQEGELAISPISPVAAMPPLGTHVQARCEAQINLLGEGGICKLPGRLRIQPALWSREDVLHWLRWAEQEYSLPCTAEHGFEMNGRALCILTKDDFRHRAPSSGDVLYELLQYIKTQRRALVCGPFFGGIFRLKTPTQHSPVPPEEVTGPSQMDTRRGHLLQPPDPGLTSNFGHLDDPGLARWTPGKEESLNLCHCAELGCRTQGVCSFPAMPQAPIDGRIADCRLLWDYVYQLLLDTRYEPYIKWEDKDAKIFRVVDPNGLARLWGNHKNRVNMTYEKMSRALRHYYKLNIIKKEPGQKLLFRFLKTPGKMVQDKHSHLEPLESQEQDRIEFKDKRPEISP
The conditions noted are these: protein: recombinant; tags: N-terminal GST; dsDNA, one strand shown. The method in brief:
as §1

The next experiment deals with T11, ELF5 (Homo sapiens, UniProt Q9UKW6-2 1-255).
T11 sequence: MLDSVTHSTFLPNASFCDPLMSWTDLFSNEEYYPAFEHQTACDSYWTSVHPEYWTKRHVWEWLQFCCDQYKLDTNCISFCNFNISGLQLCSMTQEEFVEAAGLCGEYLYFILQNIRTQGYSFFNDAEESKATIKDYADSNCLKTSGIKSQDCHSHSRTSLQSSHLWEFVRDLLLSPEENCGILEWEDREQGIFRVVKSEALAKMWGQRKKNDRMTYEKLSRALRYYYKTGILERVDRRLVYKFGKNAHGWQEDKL
The conditions noted are these: protein: recombinant; tags: N-terminal GST; dsDNA, one strand shown. The method in brief:
as §1

The target of the next experiment is T12, ETV3 (Homo sapiens, UniProt P41162-2 1-143).
T12 sequence: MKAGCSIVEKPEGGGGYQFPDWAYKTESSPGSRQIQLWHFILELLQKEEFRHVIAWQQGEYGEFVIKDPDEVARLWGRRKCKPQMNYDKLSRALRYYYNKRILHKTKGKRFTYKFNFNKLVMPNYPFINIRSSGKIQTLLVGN
As to conditions: protein: recombinant; tags: N-terminal GST; dsDNA, one strand shown. In short, it runs like this: as §1

Another experiment deals with ETV6 (Homo sapiens, UniProt P41212 1-452). As to conditions: protein: recombinant; tags: N-terminal GST; dsDNA, one strand shown. In short, it runs like this:
as §1

Sequence of ETV1 (P50549 whole entry): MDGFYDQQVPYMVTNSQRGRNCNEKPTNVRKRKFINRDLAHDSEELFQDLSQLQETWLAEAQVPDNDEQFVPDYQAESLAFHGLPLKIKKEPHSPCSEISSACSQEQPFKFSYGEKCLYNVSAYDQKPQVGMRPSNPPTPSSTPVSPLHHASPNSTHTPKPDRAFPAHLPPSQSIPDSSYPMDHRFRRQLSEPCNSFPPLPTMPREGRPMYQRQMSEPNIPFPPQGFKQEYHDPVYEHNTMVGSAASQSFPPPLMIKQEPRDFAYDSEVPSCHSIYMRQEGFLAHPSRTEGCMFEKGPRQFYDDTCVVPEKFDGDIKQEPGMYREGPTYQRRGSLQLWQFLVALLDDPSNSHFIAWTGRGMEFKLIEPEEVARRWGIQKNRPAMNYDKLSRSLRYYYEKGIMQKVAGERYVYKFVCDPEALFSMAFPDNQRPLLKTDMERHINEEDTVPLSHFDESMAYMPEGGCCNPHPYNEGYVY
Sequence of CRX (O43186 whole entry): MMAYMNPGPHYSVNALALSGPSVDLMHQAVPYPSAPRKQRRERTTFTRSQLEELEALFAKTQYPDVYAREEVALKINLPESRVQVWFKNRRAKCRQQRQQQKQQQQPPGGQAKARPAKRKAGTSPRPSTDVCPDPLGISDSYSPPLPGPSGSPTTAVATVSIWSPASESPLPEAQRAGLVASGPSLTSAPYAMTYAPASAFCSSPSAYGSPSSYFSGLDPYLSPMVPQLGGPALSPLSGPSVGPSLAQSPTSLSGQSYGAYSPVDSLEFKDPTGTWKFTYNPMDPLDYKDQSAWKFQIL
Sequence of ETV6 (P41212 whole entry): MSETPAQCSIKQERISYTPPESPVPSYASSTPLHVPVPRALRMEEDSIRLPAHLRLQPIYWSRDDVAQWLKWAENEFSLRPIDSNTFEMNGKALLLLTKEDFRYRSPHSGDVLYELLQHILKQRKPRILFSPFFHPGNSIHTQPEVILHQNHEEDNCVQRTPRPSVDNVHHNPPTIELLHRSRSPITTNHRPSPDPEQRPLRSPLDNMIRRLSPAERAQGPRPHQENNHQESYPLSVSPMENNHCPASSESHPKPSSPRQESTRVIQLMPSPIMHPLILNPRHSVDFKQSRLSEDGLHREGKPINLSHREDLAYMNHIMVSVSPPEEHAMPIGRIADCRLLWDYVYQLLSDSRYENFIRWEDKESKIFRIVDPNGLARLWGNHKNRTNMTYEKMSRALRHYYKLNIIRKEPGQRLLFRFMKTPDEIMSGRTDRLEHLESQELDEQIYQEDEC
Sequence of HSF1 (Q00613 whole entry): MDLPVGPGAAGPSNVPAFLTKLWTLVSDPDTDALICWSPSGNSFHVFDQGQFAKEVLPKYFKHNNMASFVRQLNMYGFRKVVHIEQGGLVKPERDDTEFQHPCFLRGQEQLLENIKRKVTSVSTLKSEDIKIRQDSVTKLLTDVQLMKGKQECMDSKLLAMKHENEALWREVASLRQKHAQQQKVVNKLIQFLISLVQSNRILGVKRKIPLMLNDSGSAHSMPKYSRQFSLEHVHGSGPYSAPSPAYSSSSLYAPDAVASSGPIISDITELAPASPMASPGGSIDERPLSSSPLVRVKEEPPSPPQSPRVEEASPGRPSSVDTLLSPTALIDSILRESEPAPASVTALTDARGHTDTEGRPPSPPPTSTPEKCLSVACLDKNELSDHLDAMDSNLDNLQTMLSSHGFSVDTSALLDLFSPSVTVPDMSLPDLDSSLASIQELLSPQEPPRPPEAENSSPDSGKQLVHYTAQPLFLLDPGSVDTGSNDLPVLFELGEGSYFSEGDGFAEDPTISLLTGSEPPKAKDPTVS
Sequence of ELF4 (Q99607 whole entry): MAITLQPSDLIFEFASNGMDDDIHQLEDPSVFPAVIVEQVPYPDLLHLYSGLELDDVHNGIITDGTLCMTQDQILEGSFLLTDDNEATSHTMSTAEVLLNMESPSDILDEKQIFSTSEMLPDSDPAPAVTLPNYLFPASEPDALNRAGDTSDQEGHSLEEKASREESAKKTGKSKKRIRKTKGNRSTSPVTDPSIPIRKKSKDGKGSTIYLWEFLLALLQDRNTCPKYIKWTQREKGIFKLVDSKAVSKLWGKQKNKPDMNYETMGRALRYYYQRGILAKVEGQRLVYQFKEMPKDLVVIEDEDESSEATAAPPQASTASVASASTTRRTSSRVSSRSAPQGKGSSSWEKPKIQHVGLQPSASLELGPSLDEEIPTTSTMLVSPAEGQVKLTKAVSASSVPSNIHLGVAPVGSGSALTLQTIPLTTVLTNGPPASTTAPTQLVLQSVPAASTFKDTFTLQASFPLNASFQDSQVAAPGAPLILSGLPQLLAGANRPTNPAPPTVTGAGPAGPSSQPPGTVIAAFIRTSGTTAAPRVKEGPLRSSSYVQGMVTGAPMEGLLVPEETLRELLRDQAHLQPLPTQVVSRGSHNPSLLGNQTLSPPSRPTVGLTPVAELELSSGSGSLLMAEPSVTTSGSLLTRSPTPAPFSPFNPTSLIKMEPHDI
Sequence of ETV5 (P41161 whole entry): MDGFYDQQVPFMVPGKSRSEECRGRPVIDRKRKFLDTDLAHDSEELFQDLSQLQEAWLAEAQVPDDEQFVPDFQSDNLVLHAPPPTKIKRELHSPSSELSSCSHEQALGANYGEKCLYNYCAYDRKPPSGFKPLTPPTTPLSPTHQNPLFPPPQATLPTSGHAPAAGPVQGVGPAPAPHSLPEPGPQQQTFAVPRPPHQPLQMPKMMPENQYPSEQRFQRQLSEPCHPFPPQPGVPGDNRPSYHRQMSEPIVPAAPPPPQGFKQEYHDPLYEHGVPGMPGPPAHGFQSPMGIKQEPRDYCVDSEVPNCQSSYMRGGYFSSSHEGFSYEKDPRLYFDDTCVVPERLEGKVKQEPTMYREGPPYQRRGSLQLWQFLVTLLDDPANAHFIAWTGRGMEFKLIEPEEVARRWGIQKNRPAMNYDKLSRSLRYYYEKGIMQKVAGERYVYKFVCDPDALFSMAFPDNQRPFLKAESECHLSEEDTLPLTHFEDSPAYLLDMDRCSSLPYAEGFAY

Turning to CTAACT, the binding signal with FEV was 1.34 fold enrichment (6-mer frequency, TF over GST control); with ETV5, 1.34 fold enrichment (6-mer frequency, TF over GST control); in the experiment with HSF1, 1.19 fold enrichment (6-mer frequency, TF over GST control); in the experiment with SPIC, 1.31 fold enrichment (6-mer frequency, TF over GST control); with ELF4, 1.4 fold enrichment (6-mer frequency, TF over GST control); in the experiment with ELK4 it was 1.36 fold enrichment (6-mer frequency, TF over GST control). In addition, the binding signal with ETV2 was 1.27 fold enrichment (6-mer frequency, TF over GST control); with ELF3, 1.21 fold enrichment (6-mer frequency, TF over GST control); in the experiment with CRX, 1.21 fold enrichment (6-mer frequency, TF over GST control); with ETV1 it was 1.28 fold enrichment (6-mer frequency, TF over GST control); in the experiment with ERF it was 1.32 fold enrichment (6-mer frequency, TF over GST control); in the experiment with ETV3L it was 1.19 fold enrichment (6-mer frequency, TF over GST control). In addition, the binding signal is 1.35 fold enrichment (6-mer frequency, TF over GST control) with ETS2; 1.24 fold enrichment (6-mer frequency, TF over GST control) with SPDEF; 1.29 fold enrichment (6-mer frequency, TF over GST control) with ETV7; 1.21 fold enrichment (6-mer frequency, TF over GST control) in the experiment with ELF5; 1.24 fold enrichment (6-mer frequency, TF over GST control) with ETV3; 1.29 fold enrichment (6-mer frequency, TF over GST control) with ETV6.
